{
  "source": "PubChem BioAssay AID1159524",
  "about": "(National Center for Advancing Translational Sciences (NCATS), 2015)",
  "note": "Among all 410,000 compounds or so, about 5,100 (1.2%) were called active. Inconclusive results (about 8%) are left out. The sample as a whole holds a higher share of actives than the screen did. A number with no mark means an inactive call. Calls follow the shape of the full dose curve; tested in HEK293T cells. % is scaled to controls: 0 for no effect and ±100 for the full control effect; potency is read from the fitted curve at half-maximal effect.",
  "data": [
    {"assay": "High Throughput Screening for Foot and Mouth Disease Virus Antivirals; also: read-out not given here; nearly all actives have a fitted effect of over 45% in size", "conditions": "FMDV antiviral cell-based qHTS; series mostly up to 57.9 µM; activity change, negative = inhibition: at the top concentration", "units": {"activity change, negative = inhibition": "%"}, "values": [
      {"smiles": "COc1ccc(CCNc2ncnc3sc(C(=O)N4CCCC4)c(C)c23)cc1OC", "activity change, negative = inhibition": -6.91},
      {"smiles": "CSc1nnc(NC(=O)c2nc(S(=O)(=O)Cc3ccc(C)cc3)ncc2Cl)s1", "Potency": "12.6 µM (active)"},
      {"smiles": "Cn1c(=O)c2c(nc(OCc3cccnc3)n2Cc2ccccc2)n(C)c1=O", "activity change, negative = inhibition": -27},
      {"smiles": "O=S(=O)(NCCc1nnc2ccc(SCc3ccc(Cl)cc3Cl)nn12)c1ccccc1", "activity change, negative = inhibition": -15.5},
      {"smiles": "O=C(Nc1nc2ccc(F)cc2s1)c1nc(SCc2ccccc2F)ncc1Cl", "activity change, negative = inhibition": -23.3},
      {"smiles": "CSc1ccccc1N1CCN(CCCCCC(=O)NC2CCCc3ccccc32)CC1", "note": "(centres undefined)", "activity change, negative = inhibition": -25},
      {"smiles": "Cc1cc(NC(=O)CSc2ncc(C(=O)Nc3ccc(Cl)cc3)c(=O)n2C)no1", "activity change, negative = inhibition": 5.26},
      {"smiles": "O=S(=O)(c1ccccc1)N1CCC2(CC1)CN(Cc1nccs1)C2", "activity change, negative = inhibition": -5.22},
      {"smiles": "Cc1ccc(OCC(=O)Nc2ccc(N3CCN(C(=O)c4ccco4)CC3)cc2)c(C)c1", "Potency": "15.8 µM (active)"},
      {"smiles": "CCNc1ncc2ncc(=O)n(Cc3cccc(OC)c3)c2n1", "activity change, negative = inhibition": -19.5},
      {"smiles": "O=C(NC(c1ccc(-c2ccccc2)cc1)c1cnccn1)C1CCN(CCOc2ccc(Cl)cc2Cl)CC1", "note": "(centres undefined)", "Potency": "35.5 µM (active)"},
      {"smiles": "CN(Cc1ccco1)c1cc(-c2ccccc2C(F)(F)F)ncn1", "activity change, negative = inhibition": 15.7},
      {"smiles": "Cc1cnc(CNc2ncncc2-c2ccccc2Cl)cn1", "activity change, negative = inhibition": -16.2},
      {"smiles": "CCOC(=O)C(=Cc1ccccc1)C(=O)c1ccccc1", "Potency": "8.91 µM (active)"},
      {"smiles": "CC(=O)Nc1ccccc1-c1nc(CNC(=O)c2ccc(Cl)cc2)c(C)o1", "activity change, negative = inhibition": 32.2},
      {"smiles": "CCc1nc(SCC(=O)Nc2ccccc2OC)n[nH]1", "activity change, negative = inhibition": 13.3},
      {"smiles": "CCOc1cc(C(=O)Nc2nnc3n2CCS3)cc(OCC)c1OCC", "activity change, negative = inhibition": 4.52},
      {"smiles": "Cc1ccc(CN2CCC(CNC(=O)c3cnn(-c4ccc(C)cc4)c3C3CCN(C(=O)OC(C)(C)C)CC3)CC2)cc1", "activity change, negative = inhibition": -4.3},
      {"smiles": "CC(C)Nc1ncnc2c1ncn2[C@H]1CN(Cc2ccncc2)C[C@@H](CO)O1", "activity change, negative = inhibition": -18.6},
      {"smiles": "COCCN1CCN(C(=O)c2sc3ncnc(NCC4CCCO4)c3c2C)CC1", "note": "(centres undefined)", "activity change, negative = inhibition": 2.02},
      {"smiles": "Cc1c(Cl)cccc1NC(=O)c1noc2c1CCCC2", "activity change, negative = inhibition": 34.7},
      {"smiles": "C=CC(=O)c1ccc2ccccc2c1", "activity change, negative = inhibition": -9.61},
      {"smiles": "CCOC(=O)c1c(S(=O)(=O)N2CCCC(C(=O)NCc3cccc(C)c3)C2)c(C)n(C)c1C", "note": "(centres undefined)", "activity change, negative = inhibition": -22.3},
      {"smiles": "Cc1ccc(OCCC(=O)OCC(=O)N2c3ccccc3NC(=O)C2(C)C)cc1", "activity change, negative = inhibition": -21.8},
      {"smiles": "CN(NC(=O)c1ccccc1F)c1nc(C(F)(F)F)nc2ccccc12", "activity change, negative = inhibition": -5.68},
      {"smiles": "CC(=O)Nc1ccc(S(=O)(=O)N2CCN(c3ccc([N+](=O)[O-])c(NCCN4CCOCC4)c3)CC2)cc1", "activity change, negative = inhibition": -4.77},
      {"smiles": "O=C(CC(O)(C(F)(F)F)C(F)(F)F)Nc1ccc(Cl)c(Cl)c1", "Potency": "8.91 µM (active)"},
      {"smiles": "O=C1NC(=O)N(CCc2ccc(F)cc2)C(=O)/C1=C/C=C/c1ccccc1", "Potency": "10 µM (active)"},
      {"smiles": "CC(N)(C(=O)O)c1ccc(-c2nn[nH]n2)cc1", "note": "(centres undefined)", "activity change, negative = inhibition": -9.72}
    ]}
  ]
}
